Assay outcomes from PubChem BioAssay.
Compounds with a hit are over-represented: about 4.2% of the library has one in this group of screens.
esBAF inh = blocks esBAF chromatin remodeling in mouse ES cells | reporter increase, % at 12.5 µM | AID 602393 | 350,000 compounds, 2% hits | Bmi1-luciferase knock-in reporter, 24 h; 100% = twice the neutral-well signal; in the data active means activation above about 40%;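 further: 0% = median of the plate's neutral control wells and 100% = double that signal; a rise in the Bmi1 reporter signal indicates esBAF inhibition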
DAX1 StAR inh = inhibitors of DAX1 repression of SF-1 activated StAR promoter | 370,000 compounds, 1.1% hits | HEK293T StAR-luciferase reporter, SF-1/DAX-1 repression relief | inhibition, % at 6.8 µM;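 active means inhibition above the mean over all tested compounds plus 3 SD, cut at about 3.6% in these data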;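 further: 0% = DAX-1 cells with DMSO and 100% = cells lacking DAX-1 with DMSO; higher inhibition means more luminescence from relief of DAX-1 repression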
ssDAF-12 act = S. stercoralis DAF-12 activation, primary screen; HEK293 ssDAF-12/GRIP1 lit1-tk-luc reporter, luminescence; % of 3 µM dafachronic acid response; 370,000 compounds, 1% hits; activation, % at 6.8 µM; AID 652126;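 active means activation above the mean over all tested compounds plus 3 SD, cut at about 0.9% in these data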;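 further: 0% = DMSO-only wells and 100% = 3 µM delta7-dafachronic acid wells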
hgDAF12 agonist = activates the H. glycines DAF-12 receptor ligand-binding domain; HEK293 GAL4-hgDAF12 UAS-luciferase reporter, agonist luminescence; normalized to butyrate control; activation, % at 6.8 µM; 370,000 compounds, 1.8% hits; AID 687014;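 active means activation above a cutoff set at the mean of all screened compounds plus 3 SD, cut at about 10% in these data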;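 further: 0% = DMSO wells and 100% = sodium butyrate wells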
Wnt bcat act = Wnt/beta-catenin pathway activation; AID 743398; 300,000 compounds, 1.2% hits; Wnt/beta-catenin reporter cell assay, activator, plate reader; activation, % at 9.35 µM; in the data active means activation above about 30%, passing the limit was not always enough;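 further: 0% = neutral control wells and 100% = positive control wells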
hcDAF-12 act = H. contortus DAF-12 activation, primary screen; HEK293 hcDAF-12 lit1-tk-luc reporter, luminescence; 0% DMSO, 100% Δ7-dafachronic acid; activation, % at 6.8 µM; 370,000 compounds, 1.4% hits;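 active means activation above the mean of all tested compounds plus 3 SD, cut at about 5.5% in these data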;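 further: 100% = response to 3 µM Δ7-dafachronic acid high control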
LXR ag = activates human LXR-beta, counter-screen for hcDAF-12 agonists. shares compounds with hcDAF-12 act. HEK293 Gal4-LXR tk-luc reporter, luminescence, 24 h; normalized: DMSO 0%, positive control 100%. activation, % at 6.8 µM. 3,400 tested, under 10 active. AID 743027;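 active means mean percent activation of the reporter above a cutoff set as the average over tested compounds plus their standard deviation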
Target sequence (P55055 whole entry, looked up, the tested form may be a part): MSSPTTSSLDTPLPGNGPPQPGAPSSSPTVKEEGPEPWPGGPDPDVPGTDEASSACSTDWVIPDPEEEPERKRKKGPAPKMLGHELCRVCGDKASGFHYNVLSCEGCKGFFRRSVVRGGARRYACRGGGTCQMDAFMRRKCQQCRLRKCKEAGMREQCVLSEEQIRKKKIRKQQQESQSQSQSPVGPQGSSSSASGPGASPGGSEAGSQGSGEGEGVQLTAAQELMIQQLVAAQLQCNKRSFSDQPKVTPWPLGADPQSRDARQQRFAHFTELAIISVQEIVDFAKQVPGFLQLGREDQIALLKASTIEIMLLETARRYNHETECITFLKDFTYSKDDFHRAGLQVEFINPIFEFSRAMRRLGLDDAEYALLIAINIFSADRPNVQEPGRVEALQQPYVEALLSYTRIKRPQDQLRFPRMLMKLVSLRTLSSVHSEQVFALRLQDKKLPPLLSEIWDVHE
hcDAF12 ag = confirmation of H. contortus DAF-12 agonists | shares compounds with hcDAF-12 act | HEK293 hcDAF-12 lit1-tk-luc reporter, luminescence; % of Δ7-dafachronic acid response | activation, % at 6.8 µM | 3,400 compounds, 61% hits;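 active means mean activation across triplicate tests above the threshold derived from the earlier primary screen, cut at about 5.5% in these data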;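 further: 0% = DMSO only wells and 100% = 3 µM Δ7-dafachronic acid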
* marks the source's active call; other numbers are inactive results; u = inconclusive; x = no result shown.

SMILES	esBAF inh	DAX1 StAR inh	ssDAF-12 act	hgDAF12 agonist	Wnt bcat act	hcDAF-12 act	LXR ag	hcDAF12 ag
CCn1cc(S(=O)(=O)CC(=O)Nc2ccc3c(c2)OCCO3)c2ccccc21	1.2	-1.4	-1.1	-2.7	6.6	-3.2	x	x
O=C(C[C@@H]1C[C@@H]2c3cc(NC(=O)C4CCOCC4)ccc3O[C@@H]2[C@H](CO)O1)NC1CCCC1	5.8	x	x	x	x	x	x	x
CN=c1scc(C)n1/N=C/c1ccc(O)cc1O	x	3.6*	0.7	6.3	x	7.6*	1.9	6.6*
O=C(c1ccc2c(c1)OCO2)N1CCc2ccccc21	21.4	0.6	1.1*	3.3	3.1	7.1*	0.1	3.6
CCc1ccc(C(=O)Cn2ccsc2=N)cc1	-5.3	2.5	2.1*	20.1*	4.9	18.9*	1.6	12.2*
CN=c1scc(-c2ccccc2F)n1/N=C/c1ccc(O)c(O)c1O	-77.8	3.1	0.6	6.0	-6.9	7.2*	1.3	16.3*
Cc1ccc(Nc2ncc3c(n2)CC(C)CC3=O)c(C)c1 (stereo unspecified)	x	2.0	0.1	10.1	52.0*	7.1*	1.2	5.1
Cc1csc(=O)n1CC(=O)OCC(=O)Nc1cc(Cl)ccc1[N+](=O)[O-]	3.4	0.0	-0.2	1.4	-2.0	7.3*	-0.2	4.9
O=C(NNc1nc2ccccc2s1)c1ccc(F)cc1	x	0.3	2.1*	3.3	0.4	9.6*	-0.1	0.7
O=C(Nc1ccc2c(c1)CCC2)c1cccc(OC(F)F)c1	u	2.7	1.3*	11.2*	64.9*	7.4*	1.5	3.7
COc1cc(OC)cc(C(=O)NCC(=O)Nc2ccc(-c3ccccc3)cc2)c1	39.9	-0.6	-0.8	8.7	13.9	0.1	x	x
O=C(c1cccs1)c1ccc(-c2cccs2)s1	-47.6	3.2	2.1*	16.6*	x	13.7*	1.6	14.1*
CO[C@H]1CN(C)C(=O)c2cc(NS(=O)(=O)c3ccc(C)cc3)ccc2OC[C@@H](C)N(C)C[C@@H]1C	0.4	x	x	x	x	x	x	x
CCS(=O)(=O)N1CCN(Cc2c[nH]c3ccccc23)CC1	x	0.8	-0.5	8.9	-1.2	7.4*	-0.3	3.4
O=C(N/N=C/c1ccncc1)c1ccccn1	13.6	0.8	0.1	6.2	4.6	1.0	x	x
Oc1ccccc1-c1nc2c3ccccc3c3ccccc3c2[nH]1	10.4	-1.0	0.1	3.6	-1.5	7.5*	-0.1	5.2
Cc1ccc2c(c1)sc(=NC(=O)C1CC1)n2C	x	2.5	1.7*	13.0*	17.5	8.7*	0.9	14.1*
O=C(CCc1nnc(CCCCc2ccccc2)o1)N(CCO)Cc1ccccc1	-3.1	0.0	-1.5	3.4	-1.0	-1.6	x	x
O=C1c2ccccc2CC1Sc1nnc(-c2ccccn2)o1 (stereo unspecified)	17.6	0.5	0.5	6.6	x	6.7*	0.1	4.6
COc1ccccc1C(=O)NNC(=O)c1cccc(Br)c1	28.9	1.4	0.2	9.3	16.4	4.7	x	x
COc1ccccc1C(=O)N/N=C(\C)CC(=O)Nc1ccccn1	8.3	0.3	0.4	3.2	5.4	7.3*	-0.1	6.0*
CCCS(=O)(=O)Nc1c(C(=O)OC)[nH]c2ccccc12	-9.0	0.2	-0.8	1.1	x	10.4*	0.1	3.7
COC(=O)[C@@H]1[C@@H](CO)[C@@H]2Cn3c(ccc(-c4ccncc4)c3=O)[C@@H]2N1Cc1cccc(F)c1	8.4	x	x	x	x	x	x	x
Cc1ccccc1-c1cnc2c(c1)C(=O)N([C@H](C)CO)C[C@@H](C)[C@@H](CN(C)C(=O)c1ccncc1)O2	-0.2	x	x	x	x	x	x	x
CC(C)(C)C1CCc2c(sc3c2C(=O)NC(c2ccco2)N3)C1 (stereo unspecified)	22.6	-0.5	-0.4	0.2	0.6	7.5*	0.4	4.3
SMILES	esBAF inh	DAX1 StAR inh	ssDAF-12 act	hgDAF12 agonist	Wnt bcat act	hcDAF-12 act	LXR ag	hcDAF12 ag
Cc1ccc(NC(=S)N2CCCC(CO)C2)c(C)c1 (stereo unspecified)	x	1.6	-0.1	11.2*	u	6.9*	0.0	2.4
C[C@@H]1CN([C@H](C)CO)C(=O)c2cc(NC(=O)CCN3CCOCC3)ccc2O[C@@H]1CN(C)S(C)(=O)=O	-2.4	x	x	x	x	x	x	x
C[C@H](CO)N1C[C@H](C)[C@H](CN(C)Cc2ccncc2)Oc2cc(C#CC(C)(C)O)ccc2S1(=O)=O	-4.4	x	x	x	x	x	x	x
C[C@@H](NC(=O)C[C@@H]1CC[C@H]2[C@@H](COC[C@H](O)CN2C(=O)Nc2cc(Cl)cc(Cl)c2)O1)c1ccccc1	-5.6	x	x	x	x	x	x	x
COc1ccc(Cc2nnc(-c3ccccc3)o2)cc1	u	0.1	-1.0	6.7	8.8	-1.0	x	x
CN1c2ccc(Br)cc2[C@H]2[C@H](CCN2C(=O)C2CCOCC2)[C@@H]1CO	2.1	x	x	x	x	x	x	x
Cc1ccc(S(=O)(=O)Nc2ccc3c(c2)C(=O)N([C@@H](C)CO)C[C@H](C)[C@@H](CN(C)C(=O)Nc2ccc(C(F)(F)F)cc2)OCCCC[C@H](C)O3)cc1	-2.1	x	x	x	x	x	x	x
O=S(=O)(c1ccc(F)cc1)N1CCCc2nc(-c3ccc(Br)cc3)ccc21	x	-0.9	-1.0	3.5	2.7	0.8	x	x
C[C@@H]1CCCCO[C@H](CN(C)C(=O)C2CCCCC2)[C@@H](C)CN([C@@H](C)CO)C(=O)c2cc(NC(=O)NC3CCCCC3)ccc2O1	11.9	x	x	x	x	x	x	x
COc1ccc(-c2nc3n(c2C)Cc2ccccc2-3)cc1	x	1.2	2.2*	12.4*	46.2*	9.9*	0.8	7.5*
c1ccc(CSc2cc3ccccc3[nH]2)cc1	33.6	0.7	0.5	9.3	1.1	10.1*	0.5	10.6*
COc1cccc(/C=N\N2CCN(c3ccc(C)cc3)CC2)c1O	x	-0.2	-1.1	1.0	x	-2.2	x	x
Cn1cc(C(=O)Nc2ccccn2)c(=O)c2ccccc21	26.0	0.1	1.7*	5.3	18.6	7.0*	0.7	11.6*
Cc1ccc(C(=O)Oc2oc(-c3ccccc3)nc2C=Nc2ccc(N(C)C)cc2)cc1	x	2.2	1.8*	12.4*	6.1	8.1*	0.3	1.5
CCn1ncc(/C=N/NC(=O)c2cc(Cl)ccc2OC)c1C	x	-0.2	-0.7	0.3	-1.2	8.3*	-0.2	0.9
CC(C)NC(=O)N(C)C[C@@H]1Oc2ccc(NC(=O)Cc3cn(C)c4ccccc34)cc2C(=O)N([C@H](C)CO)C[C@@H]1C	-5.1	x	x	x	x	x	x	x
CCC(=O)Nc1cc2nn(-c3ccccc3)nc2cc1Cl	36.4	1.5	0.3	7.9	37.6*	7.3*	1.7	13.2*
COc1ccc(-c2cc(-c3ccccc3O)[nH]n2)cc1	x	3.7*	4.4*	21.8*	x	19.5*	2.6	23.1*
COc1cc(NC(=O)c2cc(-c3ccco3)on2)c(OC)cc1Cl	-6.2	0.7	-0.4	4.0	-1.9	6.6*	0.1	7.7*
